{"source": "the supplement of paper PMC8728848", "binders": {"B1": {"name": "CFEM-CGl (Candida glabrata), Q6FRS0 (protein)", "chain": "VLATPPACLLACVAQVSKQSSQCHTLNQVGCFCENENTAIKNCLDSICPNGNSDAAYTAFKNSCGDVGKAVASV"}}, "assay_in_all_cases": "glycan array binding signal (z-score within array); higher = stronger binding", "conditions_in_all_cases": "glycan notation: IUPAC condensed, linker removed", "key": {"[1]": {"molecular_target": "GlcNAc(a1-4)Gal(b1-4)GlcNAc(b1-3)Gal(b1-4)Glc", "method_in_brief": "(§1)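 From the Consortium for Functional Glycomics database, 3228 arrays were curated, keeping only those whose protein sequence was available. Binding is given as a within-array Z-score averaged across arrays sharing a protein sequence and across linkers. Negative Z-scores can be read as non-binding.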"}, "[2]": {"molecular_target": "GlcNAc(b1-2)[GlcNAc(b1-4)]Man(a1-3)[GlcNAc(b1-4)][GlcNAc(b1-2)[GlcNAc(b1-6)]Man(a1-6)]Man(b1-4)GlcNAc(b1-4)[Fuc(a1-6)]GlcNAc", "method_in_brief": "as §1"}, "[3]": {"molecular_target": "GlcNAc(b1-3)Gal(b1-4)GlcNAc(b1-3)Gal(b1-4)GlcNAc(b1-2)Man(a1-3)[GlcNAc(b1-3)Gal(b1-4)GlcNAc(b1-3)Gal(b1-4)GlcNAc(b1-2)Man(a1-6)]Man(b1-4)GlcNAc(b1-4)GlcNAc", "method_in_brief": "as §1"}, "[4]": {"molecular_target": "GlcNAc(b1-3)Gal(b1-4)GlcNAc(b1-3)Gal(b1-4)GlcNAc(b1-3)Gal(b1-4)GlcNAc(b1-3)Gal(b1-4)GlcNAc(b1-2)Man(a1-3)[GlcNAc(b1-3)Gal(b1-4)GlcNAc(b1-3)Gal(b1-4)GlcNAc(b1-3)Gal(b1-4)GlcNAc(b1-3)Gal(b1-4)GlcNAc(b1-2)Man(a1-6)]Man(b1-4)GlcNAc(b1-4)GlcNAc", "method_in_brief": "as §1"}, "[5]": {"molecular_target": "GlcNAc(b1-3)[GlcNAc(b1-6)]Gal(b1-4)GlcNAc", "method_in_brief": "as §1"}, "[6]": {"molecular_target": "GlcNAc(b1-4)GlcNAc(b1-4)GlcNAc(b1-4)GlcNAc(b1-4)GlcNAc(b1-4)GlcNAc", "method_in_brief": "as §1"}, "Kdn(a2-3)Gal(b1-3)GlcNAc": {"molecular_target": "Kdn(a2-3)Gal(b1-3)GlcNAc", "method_in_brief": "as §1"}, "[7]": {"molecular_target": "Man(a1-3)[Man(a1-6)]Man(a1-6)[Man(a1-3)]Man(b1-4)GlcNAc(b1-4)GlcNAc", "method_in_brief": "as §1"}, "[8]": {"molecular_target": "Neu5Ac(a2-3)Gal(b1-3)GalNAc(b1-4)[Neu5Ac(a2-8)Neu5Ac(a2-3)]Gal(b1-4)Glc", "method_in_brief": "as §1"}, "[9]": {"molecular_target": "Neu5Ac(a2-3)Gal(b1-3)GalNAc6S", "method_in_brief": "as §1"}, "[10]": {"molecular_target": "Neu5Ac(a2-3)Gal(b1-3)GlcNAc(b1-3)Gal(b1-4)GlcNAc", "method_in_brief": "as §1"}, "[11]": {"molecular_target": "Neu5Ac(a2-3)Gal(b1-3)[Fuc(a1-4)]GlcNAc", "method_in_brief": "as §1"}, "[12]": {"molecular_target": "Neu5Ac(a2-3)Gal(b1-4)GlcNAc(b1-2)Man(a1-3)[Neu5Ac(a2-3)Gal(b1-4)GlcNAc(b1-2)Man(a1-6)]Man(b1-4)GlcNAc(b1-4)GlcNAc", "method_in_brief": "as §1"}, "[13]": {"molecular_target": "Neu5Ac(a2-3)Gal(b1-4)GlcNAc6S", "method_in_brief": "as §1"}, "[14]": {"molecular_target": "Neu5Ac(a2-3)Gal(b1-4)[Fuc(a1-3)]GlcNAc(b1-3)Gal", "method_in_brief": "as §1"}, "[15]": {"molecular_target": "Neu5Ac(a2-3)Gal(b1-4)[Fuc(a1-3)]GlcNAc(b1-3)GalNAc", "method_in_brief": "as §1"}, "[16]": {"molecular_target": "Neu5Ac(a2-3)Gal(b1-4)[Fuc(a1-3)]GlcNAc(b1-6)[Gal(b1-3)]GalNAc", "method_in_brief": "as §1"}, "[17]": {"molecular_target": "Neu5Ac(a2-3)GalNAc(b1-4)GlcNAc", "method_in_brief": "as §1"}, "[18]": {"molecular_target": "Neu5Ac(a2-3)[Neu5Ac(a2-6)]GalNAc", "method_in_brief": "as §1"}, "[19]": {"molecular_target": "Neu5Ac(a2-6)Gal(b1-3)GlcNAc(b1-3)[Gal(b1-4)GlcNAc(b1-6)]Gal(b1-4)Glc", "method_in_brief": "as §1"}, "[20]": {"molecular_target": "Neu5Ac(a2-6)Gal(b1-4)GlcNAc(b1-3)Gal(b1-4)GlcNAc(b1-3)Gal(b1-4)GlcNAc(b1-2)Man(a1-3)[Neu5Ac(a2-6)Gal(b1-4)GlcNAc(b1-3)Gal(b1-4)GlcNAc(b1-3)Gal(b1-4)GlcNAc(b1-2)Man(a1-6)]GalNAc", "method_in_brief": "as §1"}, "Neu5Ac(b2-6)GalNAc": {"molecular_target": "Neu5Ac(b2-6)GalNAc", "method_in_brief": "as §1"}, "[21]": {"molecular_target": "Neu5Ac9Ac(a2-3)Gal(b1-4)GlcNAc", "method_in_brief": "as §1"}, "[22]": {"molecular_target": "Neu5Gc(a2-3)Gal(b1-4)GlcNAc", "method_in_brief": "as §1"}}, "note": "About 410 targets per protein were measured; listed, in parts, are those with the strongest signals and a random draw of the rest.", "data": [{"binder": "B1", "values": [{"measurement": "glycan array binding signal (z-score)", "setting": "[1]", "result": -0.384}, {"measurement": "glycan array binding signal (z-score)", "setting": "[2]", "result": -0.628}, {"measurement": "glycan array binding signal (z-score)", "setting": "[3]", "result": 3.84}, {"measurement": "glycan array binding signal (z-score)", "setting": "[4]", "result": -0.264}, {"measurement": "glycan array binding signal (z-score)", "setting": "[5]", "result": -0.258}, {"measurement": "glycan array binding signal (z-score)", "setting": "[6]", "result": 0.197}, {"measurement": "glycan array binding signal (z-score)", "setting": "Kdn(a2-3)Gal(b1-3)GlcNAc", "result": -0.288}, {"measurement": "glycan array binding signal (z-score)", "setting": "[7]", "result": -0.003}, {"measurement": "glycan array binding signal (z-score)", "setting": "[8]", "result": -0.372}, {"measurement": "glycan array binding signal (z-score)", "setting": "[9]", "result": 0.752}, {"measurement": "glycan array binding signal (z-score)", "setting": "[10]", "result": -0.343}, {"measurement": "glycan array binding signal (z-score)", "setting": "[11]", "result": -0.12}, {"measurement": "glycan array binding signal (z-score)", "setting": "[12]", "result": -0.517}, {"measurement": "glycan array binding signal (z-score)", "setting": "[13]", "result": -0.111}, {"measurement": "glycan array binding signal (z-score)", "setting": "[14]", "result": -0.311}, {"measurement": "glycan array binding signal (z-score)", "setting": "[15]", "result": 3.44}, {"measurement": "glycan array binding signal (z-score)", "setting": "[16]", "result": 0.977}, {"measurement": "glycan array binding signal (z-score)", "setting": "[17]", "result": -0.449}, {"measurement": "glycan array binding signal (z-score)", "setting": "[18]", "result": -0.425}, {"measurement": "glycan array binding signal (z-score)", "setting": "[19]", "result": -0.355}, {"measurement": "glycan array binding signal (z-score)", "setting": "[20]", "result": 4.31}, {"measurement": "glycan array binding signal (z-score)", "setting": "Neu5Ac(b2-6)GalNAc", "result": 0.161}, {"measurement": "glycan array binding signal (z-score)", "setting": "[21]", "result": -0.485}, {"measurement": "glycan array binding signal (z-score)", "setting": "[22]", "result": -0.194}]}]}
